Hits are enriched below; roughly 5.7% of the tested compounds scored in any of these assays.
DAX1 inh-1 – DAX1 (NR0B1) inhibitors on StAR promoter, primary screen, cell-based, luminescence, SF-1 (NR5A1), full-length DAX-1. HEK293T StAR-luciferase reporter, SF-1/DAX-1 repression relief. inhibition, % at 6.8 µM. actives 1.1% (n = 370,000). AID 652010, 2013;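 active = inhibition above the mean over all tested compounds plus 3 SD, cut at about 3.6% in these data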;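 also: 0% = DAX-1 cells with DMSO and 100% = cells lacking DAX-1 with DMSO; higher inhibition means more luminescence from relief of DAX-1 repression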
hcDAF-12 act – H. contortus DAF-12 nuclear receptor activators, primary screen, cell-based, luminescence, HEK293, lit1-tk-luc reporter. HEK293 hcDAF-12 lit1-tk-luc reporter; 0% DMSO, 100% Δ7-dafachronic acid. activation, % at 6.8 µM. actives 1.4% (n = 370,000);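 active = activation above the mean of all tested compounds plus 3 SD, cut at about 5.5% in these data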;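 also: 100% = response to 3 µM Δ7-dafachronic acid high control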
AHR act – AHR activators, primary screen, cell-based, luminescence, luciferase reporter, human; Aryl hydrocarbon receptor (Homo sapiens), P35869; AHR-responsive luciferase reporter cells; activation, % at 5 µM; actives 2.5% (n = 320,000); AID 2796, 2010; in the data active = activation above about 47%;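 also: 0% = vehicle wells and 100% = reference agonist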
Target sequence (P35869 whole entry, looked up): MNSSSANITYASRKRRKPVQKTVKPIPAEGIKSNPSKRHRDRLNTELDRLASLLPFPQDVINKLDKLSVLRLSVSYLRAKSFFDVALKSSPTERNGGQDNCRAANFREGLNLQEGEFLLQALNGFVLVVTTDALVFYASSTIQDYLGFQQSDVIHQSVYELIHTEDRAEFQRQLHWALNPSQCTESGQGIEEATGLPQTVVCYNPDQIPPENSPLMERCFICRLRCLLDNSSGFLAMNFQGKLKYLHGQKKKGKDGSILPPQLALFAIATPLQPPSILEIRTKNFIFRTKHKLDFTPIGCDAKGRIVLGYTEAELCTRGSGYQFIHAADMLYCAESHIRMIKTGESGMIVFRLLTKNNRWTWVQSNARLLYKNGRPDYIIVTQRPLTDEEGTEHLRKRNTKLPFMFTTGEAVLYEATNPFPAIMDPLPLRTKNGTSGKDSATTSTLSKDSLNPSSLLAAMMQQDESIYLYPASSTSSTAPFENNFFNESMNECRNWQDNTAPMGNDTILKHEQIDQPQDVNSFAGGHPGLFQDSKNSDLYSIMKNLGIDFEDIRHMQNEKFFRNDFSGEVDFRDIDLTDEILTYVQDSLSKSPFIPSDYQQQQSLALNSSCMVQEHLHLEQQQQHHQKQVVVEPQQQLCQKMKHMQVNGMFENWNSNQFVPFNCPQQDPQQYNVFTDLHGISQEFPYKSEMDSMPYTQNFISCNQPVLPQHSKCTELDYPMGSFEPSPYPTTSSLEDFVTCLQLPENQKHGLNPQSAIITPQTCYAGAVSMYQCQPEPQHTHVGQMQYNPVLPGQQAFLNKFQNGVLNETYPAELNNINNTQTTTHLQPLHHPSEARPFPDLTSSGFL
ssDAF12 agonist – S. stercoralis DAF-12 nuclear receptor activators, primary screen, cell-based, luminescence, HEK293, GRIP1 co-expression, lit1-tk-luc; Nuclear hormone receptor DAF-12 (Strongyloides stercoralis); HEK293 ssDAF-12/GRIP1 lit1-tk-luc reporter; % of 3 µM dafachronic acid response; activation, % at 6.8 µM; actives 1% (n = 370,000); AID 652126, 2013;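 active = activation above the mean over all tested compounds plus 3 SD, cut at about 0.9% in these data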;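 also: 0% = DMSO-only wells and 100% = 3 µM delta7-dafachronic acid wells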
hgDAF-12 ag – H. glycines DAF-12 receptor agonists, primary screen, cell-based, luminescence, HEK293, GAL4 fusion, UAS-luciferase. AID 687014, 2013. actives 1.8% (n = 370,000). activation, % at 6.8 µM. Nuclear hormone receptor DAF-12 (Heterodera glycines), GAL4 fusion. HEK293 GAL4-hgDAF12 UAS-luciferase reporter, agonist luminescence; normalized to butyrate control;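 active = activation above a cutoff set at the mean of all screened compounds plus 3 SD, cut at about 10% in these data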;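 also: 0% = DMSO wells and 100% = sodium butyrate wells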
DAX1 inh-2 – DAX1 (NR0B1) inhibitors, primary screen, cell-based, HEK293, Gal4-DAX1, luciferase luminescence; Nuclear receptor subfamily 0 group B member 1 (Homo sapiens), P51843; HEK293 Gal4-DAX1 luciferase reporter; inhibition, % at 6.75 µM; actives 0.99% (n = 340,000); AID 504766, 2011;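 active = inhibition above the mean over all tested compounds plus 3 SD, cut at about 4.2% in these data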;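 also: 0% = DAX1-transfected cells with DMSO and 100% = empty-vector control cells with DMSO; inhibition shows as a rise in luminescence from relieved DAX1 repression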
* = called active by the depositor; . = no result shown.

SMILES	DAX1 inh-1	hcDAF-12 act	AHR act	ssDAF12 agonist	hgDAF-12 ag	DAX1 inh-2
O=[N+]([O-])c1ccc(/C=N/Nc2ccc3ccccc3c2)o1	-2	6.4*	76*	0	4	1
Cc1cc2oc(C(=O)NCC(c3ccco3)N3CCCC3)c(C)c2cc1C (configuration not stated)	2	3	.	3.6*	4	2
O=C(O)Cc1sc(Nc2ccccc2)nc1-c1ccc(Cl)cc1	1	2	16	1	11*	2
CCOC(=O)N1CCN(C(=S)NC(C)(C)C)CC1	1	-1	2	-1	2	5.2*
Cc1cc2n(n1)C(c1ccc(N(C)C)cc1)Nc1ccccc1-2 (configuration not stated)	1	2	82*	0	9	0
Cc1cccc(Cl)c1OCCCn1ccnc1	0	-3	58*	-1	-1	1
O=C(Cc1ccc(Cl)cc1)c1ccc(O)cc1	1	1	1	-1	6	4.9*
Cc1ccc(F)cc1NCC(=O)Nc1ccc(Br)cc1	1	5	72*	0	9	-1
Cn1c(=O)c(C(=O)NCCc2ccccc2)c(O)c2ccccc21	-1	6.3*	72*	1.7*	1	-1
CCn1c(SCC(=O)OC)nnc1-c1c[nH]c2ccccc12	0	-1	6	-2	0	-1
Cc1cc(C)cc(OCC(=O)Nc2nc(-c3cccnc3)cs2)c1	2	3	66*	0	2	0
O=[N+]([O-])c1ccc(Cc2nnc(-c3ccc(F)cc3)o2)cc1	1	4	-4	0	9	2
CC(=O)Oc1cc2c(C(=O)NCc3ccncc3)c(C)oc2c2ccccc12	-2	-2	52*	-1	2	-1
CCN1CCCC1CNc1ccc(S(C)(=O)=O)cc1[N+](=O)[O-] (configuration not stated)	0	-2	-1	-1	0	-1
Cc1ncsc1C(=O)Nc1nc2c(s1)CC(C)CC2 (configuration not stated)	3	3	14	0	13*	1
CCC(=O)Nc1cccc(NC(=S)NC(=O)c2cccc(C)c2)c1	1	1	34	-1	9	1
O=C(O)c1nn(-c2ccc(Cl)cc2)ccc1=O	0	-1	0	-1	-1	0
O=C(Nc1ccsc1C(=O)NC1CC1)c1ccccc1	-2	0	59*	-1	0	-1
COc1ccc(C(=O)n2cnc3ccccc32)cc1[N+](=O)[O-]	0	5	15	1.4*	4	1
Cc1ccc(NNC(=O)c2c(F)cccc2Cl)cc1C	0	4	4	-1	2	0
O=c1cc(/C=C/c2cccs2)[nH]c2ccccc12	-1	-3	4	-2	0	0
COc1ccc2[nH]cc(C(=O)N3CCCCC3)c(=O)c2c1	0	-1	1	-1	2	1
Cc1ccc(Cl)cc1NC1=C/C(=N\S(=O)(=O)c2cccs2)c2ccccc2C1=O	0	2	24	1.0*	-3	0
Cc1ccsc1C=Nc1ccc(O)cc1	.	.	0	.	.	1
O=C(Nc1ccc2c(c1)OCO2)N1CCN(c2ccc(F)cc2)CC1	0	0	58*	-1	6	-1
SMILES	DAX1 inh-1	hcDAF-12 act	AHR act	ssDAF12 agonist	hgDAF-12 ag	DAX1 inh-2
C/[N+]([O-])=C/c1c(OCc2ccc(Cl)cc2Cl)ccc2ccccc12	0	6.0*	38	0	5	0
COC(=O)c1cc(OC)c(OC)cc1NCC(=O)Nc1ccc(C)cc1	0	-1	23	-1	-1	-2
Cc1ccc(C)c(N/C(N)=N/c2nc(C)cc(C)n2)c1	-1	-3	29	-1	0	-2
Cc1ccc(O)c(-c2cc3ccccc3[nH]2)c1	1	1	49*	-1	6	3
COc1cccc(/C=C2\SC(=S)N(CCC(=O)NNC(=O)c3ccccc3OC)C2=O)c1	0	5	23	1.0*	2	0
CCOC(=O)c1sc(NC(C)=O)cc1C	0	0	-3	-1	2	-1
c1ccc2c(c1)CCc1c(-c3ccncc3)n[nH]c1-2	-3	4	44	1.6*	1	2
COc1ccc(-c2nc(-c3cccs3)c(-c3cccs3)[nH]2)cc1O	-2	-1	48*	-1	-2	-2
c1ccc(-n2ncc3c(N4CCN(CCOc5cccc6ccccc56)CC4)ncnc32)cc1	0	0	49*	-1	0	1
Cc1ccccc1NC(=S)N/N=C1\CC(C)(C)Oc2ccc(O)cc21	0	1	17	-1	1	-1
CN1CCN(c2ccc([N+](=O)[O-])cc2C(=O)N2CCOCC2)CC1	0	-1	1	-1	0	-1
CCOC(=O)CCCCC(=O)c1[nH]c(=O)[nH]c1CSc1nc(C)cc(C)n1	0	1	5	-1	1	-1
S=C(Nc1ccc(Cl)cc1Cl)N1CCCCC1	0	5.8*	6	-1	2	1
Fc1ccc(F)c(C2=NNC(=NCC3CCCO3)SC2)c1 (configuration not stated)	1	5	13	0	12*	2
CC1Cc2ccccc2N1C(=O)c1cc2cccnc2n(C)c1=O (configuration not stated)	1	5.6*	36	0	3	0
c1ccc(C2CSc3ccccc3N2)cc1 (configuration not stated)	1	5.6*	19	0	6	3
Cc1cc(C(=O)NNC2CC(=O)N(c3ccc4ccccc4c3)C2=O)c(C)o1 (configuration not stated)	1	0	3	-1	2	1
O=C(NCc1ccccc1Cl)C1CCN(S(=O)(=O)N2CCCCCC2)CC1	0	-2	-2	-1	-2	4.8*
